# Test results taken from the supplement of paper PMC6555819.
# Assays:
# Assay in all cases: PBM binding z-score (relative to random genomic background probes); higher = stronger binding; sequences stand for … in GC…GCGATTGACAGCGTAGAATGAAGG
# [1] = test system: RARb homodimer (NR concentration 270 nM)
# Summary of the method: (§1)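 Antibodies against each partner of ligand-free nuclear receptor dimers (one per run) detected binding on custom Agilent 4×180K protein-binding microarrays after 1 h incubation. The double-stranded probes had 34-nt variable regions carrying direct-repeat seeds, single-nucleotide variants, half-site ablations and random human genomic background sequences. Binding z-scores, from regression-normalized fluorescence, use the random background probes as reference.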
# [2] = test system: RARg:RXRa (NR concentration 270 nM, RXRa partner concentration 90 nM)
# Summary of the method: as §1
# [3] = test system: RARg homodimer (NR concentration 270 nM)
# Summary of the method: as §1
# [4] = test system: RXRa DBDmut IVT, anti-RXR (DBD mutation: RXRa K156A/R161A, NR concentration 90 nM)
# Summary of the method: as §1
# [5] = test system: RXRa homodimer (NR concentration 180 nM)
# Summary of the method: as §1
# [6] = test system: THRa:RXRa (NR concentration 90 nM, RXRa partner concentration 90 nM)
# Summary of the method: as §1
# [7] = test system: THRa homodimer (NR concentration 90 nM)
# Summary of the method: as §1
# [8] = test system: VDR homodimer (NR concentration 270 nM)
# Summary of the method: as §1
Sequence,PBM binding z-score [1],PBM binding z-score [2],PBM binding z-score [3],PBM binding z-score [4],PBM binding z-score [5],PBM binding z-score [6],PBM binding z-score [7],PBM binding z-score [8]
GCTAGTTGTTCAGTAAAAGGTCACACACCGGTCG,5.07,4.7,4.28,0.628,5.06,3.39,1.77,1.84
AGCACGAGGGCACGCTGAGTTGATAGCAGAGTAG,1.33,1.97,2.42,1.87,1.52,2.05,0.103,0.992
CCTCGGAGGACAACAGGAGGTCCGAGCTGCCAGA,0.279,0.372,0.854,-0.16,-0.455,0.4,-0.324,-0.197
ATCTCTAGGTAAGACTCAGTGCAGTGAAGAACGC,0.192,0.0414,0.117,-0.00244,0.00631,0.285,0.26,0.24
CGTACTGGGCCAAAAAGGTCATTGATGCCGATAA,4.63,4.76,4.11,1.07,4.86,3.15,0.617,2.61
CTCGAAAGGTCGGTGGAGGTGAGTATACGGATAA,2.57,2.73,2.83,0.607,2.32,4.27,0.235,0.546
GCCAGCAGGCCATTTGGGTCACTCAATGACGGGC,1.78,1.14,1.3,-0.31,0.736,1.8,0.516,0.49
GCTGCTAGCTCAACTGATGGTCAGCTAAAGCTCG,-0.699,-0.731,-0.78,-0.306,-0.88,-0.877,-1.48,-1.04
TATACAGGGTCAAAAGCCAGAGTACGAATGTCGA,2.74,4.82,4.2,2.54,5.88,3.04,0.446,2.71
CCGACTGGGGCAGAAACGTTACCATACCATCCGG,-0.276,-0.119,-0.0645,-0.654,-0.341,-0.691,-0.735,-0.552
GCATATAGGTAATACAAGGTGAACGTCCGATTGT,0.986,0.615,0.716,0.418,0.745,4.18,1.38,0.386
CCTTACGGATCACTGACAGGTTATAGCATTTGGA,0.537,0.614,0.579,0.744,0.347,0.372,0.628,0.612
GGGACGAGGGCAAAGTTGATAGCATCTGTCGACG,1.44,2.17,1.98,2.35,1.9,1.52,0.0608,1.85
ACTTACGGGTCAACCAGGTTATAGCACGCGTATA,3.43,5.74,5.08,2.31,6.13,3.79,0.987,2.74
CGAACTAGGTCATTGACAGGACAGTGAATAGTAA,2.71,4.63,4.21,2.33,2.61,2.98,0.802,0.793
ATCGAAAGGTCGTGGTGAGTATAGAGAAAGGGAA,2.85,4.45,3.8,1.52,4.79,2.82,0.58,1.23
CTACCAAGGAGAACAAGGTCGTTGATTACTATTC,1.14,0.413,0.266,1.2,0.732,1.87,1.05,1.73
CCGACTGGGGCAAAGGTTACCGTACTCAGTACGA,2.03,3.44,1.64,-0.356,3.45,1.7,-0.542,-0.111
CCAGACAGGTGAGAAGGTAACTTAGCCTCGATTA,0.632,0.486,0.577,-0.104,0.246,0.524,0.316,0.118

Sequence,PBM binding z-score [1],PBM binding z-score [2],PBM binding z-score [3],PBM binding z-score [4],PBM binding z-score [5],PBM binding z-score [6],PBM binding z-score [7],PBM binding z-score [8]
TCTTGTAGATCAACAGGAGGTTAACAAAGATCGA,0.875,1.22,0.542,0.267,1.3,1.22,0.0101,-0.33
CGTCCAAGGTCAGAGAGGTCAGGGAATGCCGAGT,5.34,6.59,7.38,3.45,6.19,4.47,3.11,4.88
TCTGCTAGGTCAGTTCGTCAGCTAACGAGCTGCC,1.84,2.16,3,0.634,0.516,1.2,-0.388,0.389
AATACAGGGTCACTATGCCAGAGTAGGTACGAAT,2.83,4.76,4.14,2.94,5.15,3.31,1.27,2.48
CGTCCAAGGTCAGCAGGTCAGTGACAGCGACGTG,5.12,6.43,7.03,2.63,5.26,3.87,2.43,2.08
GCTGCTAGGTCAACTGATAGTCAGCTAAAGCTCG,3.15,4.31,5.07,1.68,2.75,2.74,0.622,0.0089
ACTCGAAGGACAAAGGTCAGAGCTACGCCAGTGA,4.53,5.85,4.94,0.729,4.69,3.02,0.499,0.565
CGAACTAGGTCATTGACAGGACTGTGAATAGTAA,2.4,3.66,4.03,2.31,2.35,2.49,0.524,0.706
CGTACAAGGTCAGAGAGGTCAGTGAATGCCGAGT,5.31,6.28,7.24,3.52,5.95,4.23,2.64,6
ATCTCTAGGTAACAATTTCAGTGAAAGAGAGGAC,0.316,0.547,0.814,0.235,0.51,1.06,0.784,0.542
CCTACTGGGCAACGAAAGGTCATTGATTCAGTGA,4.44,4.88,4,0.496,4.73,3.09,0.612,2.35
CAGCCTAGGTCAGGGGCAGTATAGGAGGAACGTT,2.99,3.27,4.18,-0.191,1.91,2.37,0.948,0.103
ACTATTAGTTGAGACGAGGACAACCGATAGGTTG,0.638,0.27,0.902,0.0973,0.226,3.9,2.56,0.657
CCTAGCAGGCCTGGGTCACTCAAGCATTTCGCTT,1.69,1.25,0.967,-0.144,0.958,1.48,0.229,-0.269
ACATGTAGGTTACATCCGGGTCATTCAGGCTATG,3.01,3.84,2.29,1.4,3,3.83,2.85,3.73
TCTCGCAGGCCAGAGGGTCACTCAAGAGGTACGG,2.75,2.79,2.32,0.313,2.76,1.73,0.0741,0.536
GCTGCTAGGTCAAATGATGGTCAGCTAAAGCTCG,3.24,5.08,5.22,1.89,3.09,2.78,0.255,-0.00739
ACAGACAGGTGAGTAAAGGTAACTCAGCTGGACG,0.365,0.666,0.622,-0.605,0.915,1.67,-0.828,-0.485
TCATATAGGTAAAACGTGAAAGTCGGTGTGGTAA,-0.166,0.237,-0.0627,1.62,0.564,0.025,-0.0697,0.126

Sequence,PBM binding z-score [1],PBM binding z-score [2],PBM binding z-score [3],PBM binding z-score [4],PBM binding z-score [5],PBM binding z-score [6],PBM binding z-score [7],PBM binding z-score [8]
TCTAGCAGGCCAGAGGCTCACTCAAGAGGTACGG,-0.995,-0.48,-0.695,-0.462,-0.277,-0.767,-1.59,-1.07
TCTAGTAGATCAAAGGTTAAGAAAGCCGAAGCCT,1.26,1.37,0.721,0.713,3.04,1.19,-0.728,-0.063
CGAACTAGGTCAAGGATAGTGAATCTCCGCACGC,3.08,3.74,4.44,1.47,2.58,2.67,1.35,0.279
AGAAGGAGGTTAAGATCAGGGAAACAGAATACAT,1.51,1.73,1.36,0.0542,1.96,1.94,0.811,0.91
CAAACTAGGTCACGAAAGGTCAAAGTCGAATGAC,5.65,7.91,8.57,2.39,7.98,5.23,2.6,3.77
GCTAGCAGGCCATTTGGGTCACTCAGTGACGGGC,1.63,0.822,1.04,0.0208,0.754,1.9,0.383,0.166
CAAACTAAGTCAAGAGGTCAAAGTCCGCTTCCCG,4.49,5.8,4.46,2.11,6.2,3.92,1.7,4.04
GTAGCAAGGTGAATAGGTCGTTGATGAGTAGGCG,1.48,2.35,1.1,-0.689,1.56,1.36,-0.149,-0.287
TTACCAAGGTGAAAGGTAGTTGATGCACGCCTTG,0.674,1.1,0.73,0.0303,1.67,1.73,0.341,-0.225
TTACCAAGGTGAAGGTCATTGATCCCTCTGTAGA,3.83,3.84,3.53,1.15,4.16,3.41,1.74,2.17
TCGAGTAGGTAAGTCGGGGCATTCAGCCAACATA,-0.0679,-0.527,-0.571,0.129,-0.331,0.543,-0.297,-0.05
ACTAGCTGGCCAAGTTTGGGTCACTCAAACAAAG,1.35,0.786,0.564,-0.366,0.323,1.82,0.793,-0.123
GCTAGCAGGCCATTTGGGTCGCTCAATGACGGGC,-0.128,-0.381,-0.146,-0.286,-0.42,-0.00184,-0.914,-0.635
CCTTACGGGTCACTAGGTTATAGCACGACGAGCG,3,4.53,4.46,1.22,4.2,2.29,0.139,1.24
GGAACTAGGGCATTCGAGTTGATAGCATGGCGAT,0.555,0.292,0.971,0.774,0.131,2.13,-0.433,0.769
ACTATTAGTTGACCTAGGGCAACCGATACGACGC,3.05,2.88,2.36,0.89,2.55,2.96,1.6,0.946
ATACCAGGGTGATCGTGAGGTCGTTGATACTAAC,1.83,2.26,0.727,0.415,1.78,3.38,2.62,2.64
CCTGCCAGGTCATGGTCAGCTAATCTACAGTATG,3.28,4.12,4.46,1.81,3.17,3.64,2.48,0.972
